Calls of active or inactive are those of the source.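 Rule for the calls: active = normalized viability below 100% at a tested concentration; inactive = the rest.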

One assay can be described thus: drug combination growth inhibition, ovarian cancer – cell-based, oncology-focused library, rucaparib conditional, profiling panel (AID 1508598). The following applies: patient-derived ovarian cancer cells, CellTiter-Glo viability, 144 h; at 0.000305 µM; OCI-C5x cells; with rucaparib 10 µM; stronger effect = lower value; 100% = cells with rucaparib alone. (ATP-based viability assays read luminescence as a measure of living cells.)
For `O=C(CCCCCCC(=O)Nc1ccc([C@H]2O[C@@H](CSc3nc(-c4ccccc4)c(-c4ccccc4)o3)C[C@@H](c3ccc(CO)cc3)O2)cc1)NO`, the viability is 114% (inactive).

For `CNC(=O)c1cc(Oc2ccc(NC(=O)Nc3ccc(Cl)c(C(F)(F)F)c3)c(F)c2)ccn1`, the viability was 108% (inactive).

Consider `CS(=O)(=O)N1CCc2c(-c3cnc(N)nc3)nc(N3CCOCC3)nc21`, for which the viability is 100% (inactive).

With `Nc1ccn([C@@H]2O[C@H](CO)[C@@H](O)C2(F)F)c(=O)n1`, the viability is 107% (inactive).

`CNC(=O)c1cc(COc2nnc(Nc3ccc(Cl)cc3)c3ccoc23)ccn1`: the viability is 113% (inactive).

Still in this assay, the particulars now being: patient-derived ovarian cancer cells, CellTiter-Glo viability, 144 h; at 0.000305 µM; OCI-C5x cells; without rucaparib; stronger effect = lower value.
As to `O=C(CCCCCCC(=O)Nc1ccc([C@H]2O[C@@H](CSc3nc(-c4ccccc4)c(-c4ccccc4)o3)C[C@@H](c3ccc(CO)cc3)O2)cc1)NO`, the viability is 141% (inactive).

With `CNC(=O)c1cc(Oc2ccc(NC(=O)Nc3ccc(Cl)c(C(F)(F)F)c3)c(F)c2)ccn1`, the viability is 90.4% (active).

As for `CS(=O)(=O)N1CCc2c(-c3cnc(N)nc3)nc(N3CCOCC3)nc21`, the viability is 117% (inactive).

Regarding `Nc1ccn([C@@H]2O[C@H](CO)[C@@H](O)C2(F)F)c(=O)n1`, the viability is 87.2% (active).

Turning to `CNC(=O)c1cc(COc2nnc(Nc3ccc(Cl)cc3)c3ccoc23)ccn1`, the viability is 111% (inactive).

The same assay, now with this note: patient-derived ovarian cancer cells, CellTiter-Glo viability, 144 h; at 0.000305 µM; OCI-P5x cells; with rucaparib 20 µM; stronger effect = lower value; 100% = cells with rucaparib alone.
In the case of `O=C(CCCCCCC(=O)Nc1ccc([C@H]2O[C@@H](CSc3nc(-c4ccccc4)c(-c4ccccc4)o3)C[C@@H](c3ccc(CO)cc3)O2)cc1)NO`, the viability is 97.6% (active).

Turning to `CNC(=O)c1cc(Oc2ccc(NC(=O)Nc3ccc(Cl)c(C(F)(F)F)c3)c(F)c2)ccn1`, the viability was 101% (inactive).

Turning to `CS(=O)(=O)N1CCc2c(-c3cnc(N)nc3)nc(N3CCOCC3)nc21`, the viability is 117% (inactive).

As for `Nc1ccn([C@@H]2O[C@H](CO)[C@@H](O)C2(F)F)c(=O)n1`, the viability is 74.1% (active).

In the case of `CNC(=O)c1cc(COc2nnc(Nc3ccc(Cl)cc3)c3ccoc23)ccn1`, the viability is 105% (inactive).

Staying with this assay, now noted: patient-derived ovarian cancer cells, CellTiter-Glo viability, 144 h; at 0.000305 µM; OCI-P5x cells; without rucaparib; stronger effect = lower value.
As to `O=C(CCCCCCC(=O)Nc1ccc([C@H]2O[C@@H](CSc3nc(-c4ccccc4)c(-c4ccccc4)o3)C[C@@H](c3ccc(CO)cc3)O2)cc1)NO`, the viability is 111% (inactive).

As for `CNC(=O)c1cc(Oc2ccc(NC(=O)Nc3ccc(Cl)c(C(F)(F)F)c3)c(F)c2)ccn1`, the viability was 104% (inactive).

With `CS(=O)(=O)N1CCc2c(-c3cnc(N)nc3)nc(N3CCOCC3)nc21`, the viability was 109% (inactive).

With `Nc1ccn([C@@H]2O[C@H](CO)[C@@H](O)C2(F)F)c(=O)n1`, the viability is 32.9% (active).

Consider `CNC(=O)c1cc(COc2nnc(Nc3ccc(Cl)cc3)c3ccoc23)ccn1`, for which the viability is 114% (inactive).

Still in this assay, the particulars now being: patient-derived ovarian cancer cells, CellTiter-Glo viability, 144 h; at 0.00122 µM; OCI-C5x cells; with rucaparib 10 µM; stronger effect = lower value; 100% = cells with rucaparib alone.
For `O=C(CCCCCCC(=O)Nc1ccc([C@H]2O[C@@H](CSc3nc(-c4ccccc4)c(-c4ccccc4)o3)C[C@@H](c3ccc(CO)cc3)O2)cc1)NO`, the viability was 112% (inactive).

As to `CNC(=O)c1cc(Oc2ccc(NC(=O)Nc3ccc(Cl)c(C(F)(F)F)c3)c(F)c2)ccn1`, the viability was 108% (inactive).

`CS(=O)(=O)N1CCc2c(-c3cnc(N)nc3)nc(N3CCOCC3)nc21`: the viability was 103% (inactive).

On to `Nc1ccn([C@@H]2O[C@H](CO)[C@@H](O)C2(F)F)c(=O)n1`, for which the viability is 90.4% (active).

`CNC(=O)c1cc(COc2nnc(Nc3ccc(Cl)cc3)c3ccoc23)ccn1`: the viability was 109% (inactive).

Staying with this assay, now noted: patient-derived ovarian cancer cells, CellTiter-Glo viability, 144 h; at 0.00122 µM; OCI-C5x cells; without rucaparib; stronger effect = lower value.
As to `O=C(CCCCCCC(=O)Nc1ccc([C@H]2O[C@@H](CSc3nc(-c4ccccc4)c(-c4ccccc4)o3)C[C@@H](c3ccc(CO)cc3)O2)cc1)NO`, the viability is 131% (inactive).

Take `CNC(=O)c1cc(Oc2ccc(NC(=O)Nc3ccc(Cl)c(C(F)(F)F)c3)c(F)c2)ccn1`: the viability is 90.8% (active).

On to `CS(=O)(=O)N1CCc2c(-c3cnc(N)nc3)nc(N3CCOCC3)nc21`, for which the viability was 117% (inactive).

As for `Nc1ccn([C@@H]2O[C@H](CO)[C@@H](O)C2(F)F)c(=O)n1`, the viability was 93.9% (active).

On to `CNC(=O)c1cc(COc2nnc(Nc3ccc(Cl)cc3)c3ccoc23)ccn1`, for which the viability is 117% (inactive).

The assay is the same for the next values; noted with them: patient-derived ovarian cancer cells, CellTiter-Glo viability, 144 h; at 0.00122 µM; OCI-P5x cells; with rucaparib 20 µM; stronger effect = lower value; 100% = cells with rucaparib alone.
`O=C(CCCCCCC(=O)Nc1ccc([C@H]2O[C@@H](CSc3nc(-c4ccccc4)c(-c4ccccc4)o3)C[C@@H](c3ccc(CO)cc3)O2)cc1)NO`: the viability is 90.6% (active).

Consider `CNC(=O)c1cc(Oc2ccc(NC(=O)Nc3ccc(Cl)c(C(F)(F)F)c3)c(F)c2)ccn1`, for which the viability is 109% (inactive).

Turning to `CS(=O)(=O)N1CCc2c(-c3cnc(N)nc3)nc(N3CCOCC3)nc21`, the viability was 115% (inactive).

On to `Nc1ccn([C@@H]2O[C@H](CO)[C@@H](O)C2(F)F)c(=O)n1`, for which the viability is 55.8% (active).

For `CNC(=O)c1cc(COc2nnc(Nc3ccc(Cl)cc3)c3ccoc23)ccn1`, the viability is 102% (inactive).

The assay is the same for the next values; noted with them: patient-derived ovarian cancer cells, CellTiter-Glo viability, 144 h; at 0.00122 µM; OCI-P5x cells; without rucaparib; stronger effect = lower value.
For the compound `O=C(CCCCCCC(=O)Nc1ccc([C@H]2O[C@@H](CSc3nc(-c4ccccc4)c(-c4ccccc4)o3)C[C@@H](c3ccc(CO)cc3)O2)cc1)NO`, the viability was 114% (inactive).

Take `CNC(=O)c1cc(Oc2ccc(NC(=O)Nc3ccc(Cl)c(C(F)(F)F)c3)c(F)c2)ccn1`: the viability was 106% (inactive).

On to `CS(=O)(=O)N1CCc2c(-c3cnc(N)nc3)nc(N3CCOCC3)nc21`, for which the viability was 111% (inactive).

In the case of `Nc1ccn([C@@H]2O[C@H](CO)[C@@H](O)C2(F)F)c(=O)n1`, the viability was 27% (active).

Consider `CNC(=O)c1cc(COc2nnc(Nc3ccc(Cl)cc3)c3ccoc23)ccn1`, for which the viability is 109% (inactive).

One may read the viability as a read-out of living cells in per cent, often relative to untreated cells.
